Test results from PubChem BioAssay (Tox21).
Inconclusive results are not listed. Where a call stands in place of a potency, no number is given. Activity calls are given as the source filed them. Calls come from the whole dose curve.

experiment: p53 small molecule agonists, cell-based qHTS assay: qHTS cell viability counter screen (AID 1963581); details: p53RE-bla HCT-116 viability, ATP luminescence, 16 h; series mostly up to 66 µM; note: nearly all actives have a fitted effect of over 45% in size
Method in brief: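 p53RE-bla HCT-116 cells were exposed to compounds for 16 h at 37 C; after the beta-lactamase FRET read in the same wells, CellTiter-Glo was added and luminescence (intracellular ATP) read after 30 min at room temperature.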
Potency is the fitted concentration of half-maximal effect.

SMILES	Potency
Cc1cc(C)c(NC(=O)CN(CC(=O)O)CC(=O)O)c(C)c1Br	inactive
CC(=O)c1c(C)cc(C(C)(C)C)cc1C	inactive
O=C(O)Cc1c(Cl)ccc(Cl)c1Cl	inactive
COc1ccc(C2C(=O)c3ccccc3C2=O)cc1	inactive
CCCCCc1ccco1	inactive
CN(CCOc1ccc(NS(C)(=O)=O)cc1)CCc1ccc(NS(C)(=O)=O)cc1	inactive
CN(C)CCc1c[nH]c2ccc(C[C@H]3COC(=O)N3)cc12	inactive
Cc1ncc(CO)c(C=O)c1O	inactive
O=CN1CCCCC1	inactive
CCOC(=O)COc1cc(-n2ncc(C(F)(F)F)c(C)c2=O)c(F)cc1Cl	inactive
Oc1ccc(-c2ccc(O)cc2)cc1	inactive
Cc1cccc([N+](=O)[O-])c1C(=O)O	inactive
c1ccc(C(O[C@H]2CCCN(CCc3ccc4c(c3)OCO4)C2)c2ccccc2)cc1	inactive
CCC(C)CCCC(C)(C)O (stereo not drawn)	inactive
CCOc1ccc(NC(=O)OC(C)C)cc1OCC	inactive
CC(C)C(=O)OCc1ccccc1	inactive
CN(C)[C@@H]1C(=O)C(C(=O)NCN2CCCC2)=C(O)[C@@]2(O)C(=O)C3=C(O)c4c(O)cccc4[C@@](C)(O)C3C[C@@H]12 (stereo partly drawn)	inactive
CC(=O)OC1CCCCC1	inactive
CCOC(=O)C(C)(C)C	inactive
CCCCCCCCN(C)CCCCCCCC	inactive
COc1cc2nc(Cl)nc(N)c2cc1OC	inactive
CCCN(CCC)c1c([N+](=O)[O-])cc(C(F)(F)F)c(N)c1[N+](=O)[O-]	18.2 µM (active)
CCN(CC)c1ccc(C=O)cc1	inactive
